Measured values: PubChem BioAssay (NCATS)
“And” between values parts separate entries of the source, which are not always exact repeats. Identical values can stand only once. Inconclusive results are not listed. A call without a number means that no potency is given here. The source holds several records for some structures; these can differ, active in one and inactive in another. The source made the active and inactive calls. Calls come from the whole dose curve; as a rule, active = well fitted curve in the direction sought with a large enough effect; inconclusive = small, poorly fitted or top-dose-only effect, or another doubt; inactive = no such curve, though single readings can be large; an effect the other way counts as inactive or inconclusive.

How the values were obtained:
[1] = Viability qHTS for spleen associated tyrosine kinase inhibitor (SYKi) naive MV4-11 cells (AID 1963823); note: nearly all actives have a fitted effect of over 40% in size; note: potency is the fitted concentration of half-maximal effect
Outline: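 Cells: MV4-11, SYK inhibitor naive, 500 per well. Treatment: library compounds, 72 hr, 37 C, 5% CO2. Read-out: CellTiter-Glo luminescence after 10 min RT.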

[2] = Viability qHTS for spleen associated tyrosine kinase inhibitor (SYKi) drug resistant MV4-11 cells (AID 1963824); note: nearly all actives have a fitted effect of over 35% in size; note: potency is the fitted concentration of half-maximal effect
Outline: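 CellTiter-Glo luminescence, read 10 min after reagent addition, reports viability after a 72 hr compound exposure. Cells are an MV4-11 line made resistant to SYK inhibition, seeded at 500 per well onto compound-containing plates.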

[3] = Quantitative highthroughput screen to assess conditional lethalithy of NOMO1 cells grown in RPMI1640 with untreated serum (RPMI+s) (AID 1963876); note: nearly all actives have a fitted effect of over 35% in size
Outline: (§1)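 Each medium arm—HPLM with 10% dialyzed FBS, or RPMI1640 with 5 mM glucose and 10% untreated or dialyzed FBS—was screened against an 11-point, 3-fold compound titration for 48 h at 37 °C, with CellTiter-Glo luminescence as endpoint.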

[4] = Quantitative highthroughput screen to assess conditional lethalithy of NOMO1 cells grown in RPMI1640 with dialyzed fetal bovine serum (RPMI+ds) (AID 1963877); note: series mostly up to about 46 µM; nearly all actives have a fitted effect of over 30% in size
Outline: as §1

[5] = Quantitative highthroughput screen to assess conditional lethalithy of NOMO1 cells grown in Human Plasma-Like Medium with dialyzed fetal bovine serum (HPLM+ds) (AID 1963878); note: nearly all actives have a fitted effect of over 35% in size
Outline: as §1

[6] = Quantitative highthroughput screen to assess conditional lethalithy of P12 Ichikawa cells grown in Human Plasma-Like Medium with dialyzed fetal bovine serum (HPLM+ds) (AID 1963879); details: Potency: viability; note: series mostly up to about 46 µM; nearly all actives have a fitted effect of over 35% in size
Outline: as §1

[7] = Quantitative highthroughput screen to assess conditional lethalithy of P12 Ichikawa cells grown in RPMI1640 with dialyzed fetal bovine serum (RPMI+ds) (AID 1963880); details: Potency: P12-Ichikawa viability; note: nearly all actives have a fitted effect of over 35% in size
Outline: as §1

[8] = Quantitative highthroughput screen to assess conditional lethalithy of P12 Ichikawa cells grown in RPMI1640 with untreated serum (RPMI+s) (AID 1963881); details: Potency: viability
Outline: as §1

[9] = Quantitative highthroughput screen to assess conditional lethalithy of SEM cells grown in Human Plasma-Like Medium with dialyzed fetal bovine serum (HPLM+ds) (AID 1963882); note: nearly all actives have a fitted effect of over 35% in size; note: potency is the fitted concentration of half-maximal effect; for Viability: series mostly up to about 46 µM
Outline: as §1

[10] = Cellular viability qHTS for adrenocortical cancer (ACC) cell line SW-13 (AID 1963989); details: SW-13 ACC cells viability, CellTiter-Glo, 48 h; activity (max response): stronger effect = lower value; note: nearly all actives have a fitted effect of over 65% in size; note: potency is the fitted concentration of half-maximal effect;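 for activity (max response): cells grown in serum-free medium with ITS supplement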
Outline: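 IC50 and maximal-response values come from four-parameter logistic fits of titration data. SW-13 cells in serum-free medium received compounds (up to 46 uM final) for 48 h before CellTiter-Glo luminescence.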

[11] = Cellular viability qHTS for adrenocortical cancer (ACC) cell line NCI-H295R (AID 1963990); note: nearly all actives have a fitted effect of over 60% in size; note: potency is the fitted concentration of half-maximal effect
Outline: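 Adrenocortical carcinoma cells, suspended at 300 000 cells/mL in serum-free DMEM plus ITS, rested overnight before pin transfer of compound. After two days' incubation, ATP-dependent luminescence was recorded and curve-fitted.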

[12] = Quantitative highthroughput screen to assess conditional lethalithy of SEM cells grown in RPMI1640 with unreated serum (RPMI+s) (AID 1963883); note: nearly all actives have a fitted effect of over 35% in size
Outline: as §1

[13] = Quantitative highthroughput screen to assess conditional lethalithy of SEM cells grown in RPMI1640 with dialyzed fetal bovine serum (RPMI+ds) (AID 1963884)
Outline: as §1

Row | SMILES | Potency [1] | Potency [2] | Potency [3] | Potency [4] | Potency [5] | Potency [6] | Potency [7] | Potency [8] | Potency [9] | activity (max response) [10] | Potency [11] | Potency [12] | Potency [13] | Potency [10]
1 | CC1=CC(=O)c2ccccc2C1=O | 7.42 µM (active) | 4.68 µM (active) | inactive | inactive | inactive | inactive | inactive | inactive | 16.6 µM (active) | 13.5% (inactive) | inactive |  |  | 
2 | CN(C)S(=O)(=O)c1ccc2c(c1)C(=Cc1cc3c([nH]1)CCCC3)C(=O)N2 | 0.833 µM (active) | 1.66 µM (active) | inactive | inactive | inactive | inactive | inactive | inactive | inactive | -10.1% (inactive) |  | inactive |  | 
3 | Cc1nccn1CC1CCc2c(c3ccccc3n2C)C1=O (centres undefined) | inactive | inactive | inactive | inactive | inactive | inactive | inactive | inactive | inactive | -14.2% (inactive) | inactive | inactive |  | 
4 | O[C@@H](COc1cccc2ncccc12)CN1CCN(C2c3ccccc3[C@@H]3[C@H](c4ccccc42)C3(F)F)CC1 (some centres undefined) | 5.9 µM (active) and 9.2 µM (active) | 6.61 µM (active) and 9.2 µM (active) | inactive | inactive | inactive | inactive | inactive | inactive | inactive |  | 3.55 µM (active) |  | inactive | 20.6 µM (active)
5 | N[C@@H](Cc1cc(I)c(Oc2cc(I)c(O)c(I)c2)c(I)c1)C(=O)O | inactive | inactive and 1.61 µM (active) | inactive | inactive | inactive | inactive | inactive | inactive | inactive | 3.69% (inactive) and -6.52% (inactive) | inactive |  | inactive | 
6 | CCc1ccc(C(=O)Nc2cc(CN3CCN(C)CC3)cc(C(F)(F)F)c2)cc1C#Cc1cnc2ccnn2c1 | 2.59 µM (active) and 2.06 µM (active) | 3.66 µM (active) and 1.84 µM (active) | inactive | inactive | inactive | inactive | inactive | inactive |  |  | 7.94 µM (active) | inactive |  | 10 µM (active)
